From PubChem BioAssay (NCI)
The panel holds about 79,000 compounds, 15% with a hit somewhere; the sample as a whole holds those more often. The source made the active and inactive calls. Cut-off read from the data, not from the text of the source: active = growth inhibition above about 70%; inactive = the rest.

How the values were obtained:
[1] = NCI Yeast Anticancer Drug Screen. Data for the rad52 strain (AID 147);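 note: 0% = growth of vehicle-treated control cultures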; conditions: S. cerevisiae rad52 mutant growth inhibition, hits give high values
Outline: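 Compounds are applied to a genetically defined yeast strain lacking normal DNA damage repair, and inhibition of growth is expressed relative to cultures given vehicle only.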

[2] = NCI Yeast Anticancer Drug Screen. Data for the wt1 strain (AID 149);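 note: 0% = growth of vehicle-treated wt1 cultures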; conditions: S. cerevisiae wt1 strain (SPY 50644) growth inhibition, hits give high values
Outline: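 Vehicle-normalised growth inhibition; strain wt1; compound exposure.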

[3] = NCI Yeast Anticancer Drug Screen. Data for the rad50EPP+ strain (AID 151);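 note: 0% = growth of vehicle-treated control cultures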; conditions: S. cerevisiae rad50 mutant strain, hits give high values
Outline: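 Compounds were applied to the rad50EPP+ yeast strain, which bears a defined DNA repair alteration, and growth inhibition was determined relative to vehicle-treated cultures.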

[4] = NCI Yeast Anticancer Drug Screen. Data for the mgt1 strain (AID 153); conditions: S. cerevisiae mgt1 mutant growth inhibition, hits give high values
Outline: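 Strain: mgt1 yeast, one of a set carrying defined DNA damage repair or cell cycle control alterations. Compound-treated growth compared with vehicle.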

[5] = NCI Yeast Anticancer Drug Screen. Data for the rad50 strain (AID 155);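 note: 0% = growth of vehicle-only cultures of the same strain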; conditions: S. cerevisiae rad50 strain growth inhibition, hits give high values
Outline: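 A DNA repair-deficient yeast mutant serves as the test organism; compound-induced growth inhibition is calculated against vehicle-treated cells.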

[6] = NCI Yeast Anticancer Drug Screen. Data for the mec2-1 strain (AID 157); conditions: S. cerevisiae mec2-1 strain, hits give high values
Outline: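 Strain: mec2-1 (DNA repair/cell cycle alteration). Compound exposure, then growth measured; inhibition expressed relative to vehicle.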

[7] = NCI Yeast Anticancer Drug Screen. Data for the rad14 strain (AID 159);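 note: 0% = growth of vehicle-treated control cultures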; conditions: S. cerevisiae rad14 strain growth inhibition, hits give high values
Outline: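 Vehicle-treated cultures served as the baseline for growth inhibition of a DNA repair-mutant yeast strain exposed to each compound.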

[8] = NCI Yeast Anticancer Drug Screen. Data for the sgs1 mgt1 strain (AID 161);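 note: 0% = growth of cultures given vehicle only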; conditions: S. cerevisiae sgs1 mgt1 strain, hits give high values
Outline: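 Test agents were incubated with a DNA-repair-mutant yeast strain. Growth was then read and compared against vehicle-treated controls.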

[9] = NCI Yeast Anticancer Drug Screen. Data for the CLN2oe strain (AID 163);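 note: 0% = growth of vehicle-only control cultures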; conditions: S. cerevisiae CLN2oe strain, hits give high values
Outline: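 Growth of a genetically modified yeast strain is measured after compound exposure and compared with cultures given vehicle alone.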

[10] = NCI Yeast Anticancer Drug Screen. Data for the cln2 rad14 strain (AID 165);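 note: 0% = growth equal to vehicle treated cultures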; conditions: S. cerevisiae cln2 rad14 strain, hits give high values
Outline: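 Compounds are applied to the cln2 rad14 yeast strain, and growth is then compared with that of vehicle-treated cultures to give inhibition.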

[11] = NCI Yeast Anticancer Drug Screen. Data for the bub3 strain (AID 167); conditions: S. cerevisiae bub3 mutant strain, hits give high values
Outline: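 Inhibition values come from growth of compound-treated mutant yeast normalised to vehicle-treated controls.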

[12] = NCI Yeast Anticancer Drug Screen. Data for the wt2 strain (AID 169);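 note: 0% = growth of vehicle-treated yeast cultures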; conditions: S. cerevisiae wt2 strain growth inhibition, hits give high values
Outline: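 This strain belongs to a panel of yeast strains with defined genetic alterations in DNA damage repair or cell cycle control. Compounds are applied, and growth inhibition is measured against vehicle-treated cultures.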

[13] = NCI Yeast Anticancer Drug Screen. Data for the mlh1 strain (AID 171);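 note: 0% = growth of vehicle-treated control cultures of the same strain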; conditions: S. cerevisiae mlh1 strain growth inhibition, hits give high values
Outline: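 Growth of the mutant yeast strain after compound exposure, expressed as inhibition relative to vehicle-only controls.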

[14] = NCI Yeast Anticancer Drug Screen. Data for the sgs1 strain (AID 173);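 note: 0% = growth of vehicle-only control cultures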; conditions: S. cerevisiae sgs1 mutant, hits give high values
Outline: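 Growth of a yeast strain bearing a defined genetic alteration is measured after compound treatment. Inhibition is expressed relative to vehicle-only controls.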

[15] = NCI Yeast Anticancer Drug Screen. Data for the mlh1 rad18 strain (AID 175); conditions: S. cerevisiae mlh1 rad18 strain growth inhibition, hits give high values
Outline: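 Read-out is yeast growth inhibition, calculated against vehicle-only controls. The compound was applied to a strain engineered with DNA damage repair alterations.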

[16] = NCI Yeast Anticancer Drug Screen. Data for the rad18 strain (AID 177); conditions: S. cerevisiae rad18 mutant growth inhibition, hits give high values
Outline: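 Growth of the mutant yeast strain after compound exposure, normalised to vehicle-only cultures.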

[17] = at 5.0 µM (retest, dose inferred, filed as 0.5)
[18] = at 50.0 µM (retest, dose inferred, filed as 5.0)

Measured: growth inhibition

O=[N+]([O-])c1ccc2nc3ccccc3cc2c1
active: [1]; at 33.0 µM 74% | [1]; at 100.0 µM 96% | [2]; at 100.0 µM 81% | [3]; at 11.0 µM 85% | [3]; at 33.0 µM 90% | [3]; at 100.0 µM 96% | [4]; at 100.0 µM 86% | [5]; at 33.0 µM 89% | [5]; [18] 92% | [5]; at 50.0 µM 87% | [5]; at 100.0 µM 95% | [6]; [18] 85% | [6]; at 100.0 µM 84% | [7]; at 100.0 µM 91% | [8]; [18] 89% | [11]; [18] 91% | [11]; at 100.0 µM 94% | [12]; at 100.0 µM 89% | [13]; at 100.0 µM 96% | [14]; at 33.0 µM 80% | [14]; at 100.0 µM 97% | [15]; [18] 90% | [15]; at 50.0 µM 89.1% | [16]; at 33.0 µM 87% | [16]; at 100.0 µM 96%
inactive: [1]; at 1.2 µM 3% | [1]; at 3.7 µM 13% | [1]; at 11.0 µM 35% | [2]; at 1.2 µM -5% | [2]; at 3.7 µM -4% | [2]; at 11.0 µM -7% | [2]; at 33.0 µM 21% | [3]; at 1.2 µM 22% | [3]; at 3.7 µM 63% | [4]; at 1.2 µM -1% | [4]; at 3.7 µM -5% | [4]; at 11.0 µM -1% | [4]; at 33.0 µM 29% | [5]; at 1.2 µM 1% | [5]; at 3.7 µM 22% | [5]; [17] -16% | [5]; at 11.0 µM 59% | [6]; at 1.2 µM -2% | [6]; at 3.7 µM 1% | [6]; [17] -37% | [6]; at 11.0 µM 8% | [6]; at 33.0 µM 27% | [6]; at 50.0 µM 55.5% | [7]; at 1.2 µM 0% | [7]; at 3.7 µM 9% | [7]; at 11.0 µM 20% | [7]; at 33.0 µM 45% | [8]; [17] -40% | [8]; at 50.0 µM 68.2% | [9]; at 1.2 µM -6% | [9]; at 3.7 µM -2% | [9]; at 11.0 µM 5% | [9]; at 33.0 µM 18% | [9]; at 100.0 µM 54% | [10]; [17] -59% | [10]; [18] 16% | [10]; at 50.0 µM 0.1% | [11]; at 1.2 µM -2% | [11]; at 3.7 µM -2% | [11]; [17] -51% | [11]; at 11.0 µM 14% | [11]; at 33.0 µM 39% | [11]; at 50.0 µM 69% | [12]; at 1.2 µM 0% | [12]; at 3.7 µM 1% | [12]; at 11.0 µM 3% | [12]; at 33.0 µM 33% | [13]; at 1.2 µM 7% | [13]; at 3.7 µM 0% | [13]; at 11.0 µM 14% | [13]; at 33.0 µM 51% | [14]; at 1.2 µM -2% | [14]; at 3.7 µM 13% | [14]; at 11.0 µM 36% | [15]; [17] -71% | [16]; at 1.2 µM 14% | [16]; at 3.7 µM 32% | [16]; at 11.0 µM 67%

O=C1C(Nc2ccccc2)=C(Oc2ccccc2)C(=O)c2ccccc21
inactive: [1]; at 1.2 µM -3% | [1]; at 3.7 µM -6% | [1]; at 11.0 µM 1% | [1]; at 33.0 µM 23% | [1]; at 100.0 µM 32% | [2]; at 1.2 µM 3% | [2]; at 3.7 µM -10% | [2]; at 11.0 µM 7% | [2]; at 33.0 µM -4% | [2]; at 100.0 µM 14% | [3]; at 1.2 µM 5% | [3]; at 3.7 µM 20% | [3]; at 11.0 µM 28% | [3]; at 33.0 µM 58% | [3]; at 100.0 µM 60% | [4]; at 1.2 µM 5% | [4]; at 3.7 µM -2% | [4]; at 11.0 µM 2% | [4]; at 33.0 µM 1% | [4]; at 100.0 µM -1% | [5]; at 1.2 µM -6% | [5]; at 3.7 µM -11% | [5]; [17] -1% | [5]; at 11.0 µM -5% | [5]; at 33.0 µM 27% | [5]; [18] 26% | [5]; at 50.0 µM 23.7% | [5]; at 100.0 µM 38% | [6]; at 1.2 µM 2% | [6]; at 3.7 µM 1% | [6]; [17] 3% | [6]; at 11.0 µM 6% | [6]; at 33.0 µM 3% | [6]; [18] 20% | [6]; at 50.0 µM 24.4% | [6]; at 100.0 µM 2% | [7]; at 1.2 µM 13% | [7]; at 3.7 µM 0% | [7]; at 11.0 µM 4% | [7]; at 33.0 µM 9% | [7]; at 100.0 µM -15% | [8]; [17] -2% | [8]; [18] 17% | [8]; at 50.0 µM 16.4% | [9]; at 1.2 µM -6% | [9]; at 3.7 µM -2% | [9]; at 11.0 µM 1% | [9]; at 33.0 µM -1% | [9]; at 100.0 µM -4% | [10]; [17] -7% | [10]; [18] 1% | [10]; at 50.0 µM 5.25% | [11]; at 1.2 µM 3% | [11]; at 3.7 µM 9% | [11]; [17] 16% | [11]; at 11.0 µM 23% | [11]; at 33.0 µM 55% | [11]; [18] 59% | [12]; at 1.2 µM -10% | [12]; at 3.7 µM 0% | [12]; at 11.0 µM 11% | [12]; at 33.0 µM 35% | [12]; at 100.0 µM 29% | [13]; at 1.2 µM -5% | [13]; at 3.7 µM 0% | [13]; at 11.0 µM 1% | [13]; at 33.0 µM 0% | [13]; at 100.0 µM 0% | [14]; at 1.2 µM -7% | [14]; at 3.7 µM -2% | [14]; at 11.0 µM 3% | [14]; at 33.0 µM 15% | [14]; at 100.0 µM 16% | [15]; [17] -3% | [15]; [18] 30% | [15]; at 50.0 µM 58.8% | [16]; at 1.2 µM -4% | [16]; at 3.7 µM 4% | [16]; at 11.0 µM 4% | [16]; at 33.0 µM 14% | [16]; at 100.0 µM 1%
active: [11]; at 50.0 µM 82.5% | [11]; at 100.0 µM 70%
